Sm TGR inh – blocks Schistosoma mansoni thioredoxin glutathione reductase; purified TGR, DTNB reduction, TNB absorbance 405 nm; Q962Y6; AID 485364; 3% of 360,000 active; Potency, µM (top dose mostly 114 µM), actives largely listed as inhibitors; further: nearly all actives have a fitted effect of over 60% in size
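First, TGR (20 nM dispensed) and NADPH were mixed with compound. Second, a 15 min room-temperature incubation followed. Third, further NADPH and then DTNB were added to start the reaction. Finally, TNB absorbance was monitored kinetically.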
FBPA Giardia inh – Giardia lamblia aldolase inhibition; 0.71% of 290,000 active; A8B2U2; AID 2451; Potency, µM (highest dose often 59.6 µM), usual class: inhibitors; purified Giardia FBPA; further: nearly all actives have a fitted effect of over 55% in size
Target sequence (A8B2U2 whole entry, looked up): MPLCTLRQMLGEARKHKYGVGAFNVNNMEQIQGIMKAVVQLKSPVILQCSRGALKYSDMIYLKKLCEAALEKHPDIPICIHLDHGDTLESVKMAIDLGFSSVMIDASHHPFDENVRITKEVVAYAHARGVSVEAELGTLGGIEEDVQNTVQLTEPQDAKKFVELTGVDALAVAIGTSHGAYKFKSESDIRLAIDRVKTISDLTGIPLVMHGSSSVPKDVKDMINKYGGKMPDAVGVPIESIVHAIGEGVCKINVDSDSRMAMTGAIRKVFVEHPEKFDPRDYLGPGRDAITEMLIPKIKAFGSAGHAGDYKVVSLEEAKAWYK
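40 nM FBPA preincubated 10 min at RT with compound (up to 57.5 uM final), then substrate plus GAPDH/TPI/NAD/arsenate coupling and diaphorase/resazurin added. Fluorescence read after 20 min at RT, 525/598 nm.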
FMDV inh – foot and mouth disease virus antiviral activity | 1.2% of 410,000 active | AID 1159524 | FMDV antiviral cell-based qHTS | Potency, µM (top dose mostly 57.9 µM), usual class: inhibitors; calls by dose curve; tested in HEK293T cells; further: read-out not given here; nearly all actives have a fitted effect of over 45% in size
TbPYK inhibitor – T. brucei pyruvate kinase inhibition; AID 624173; Q57TT1; Potency, µM (titrated, usually from 76.8 µM), most hits filed as inhibitors; 0.12% of 410,000 active; TbPYK enzyme, Kinase-Glo Plus ATP luminescence, 45 min; further: nearly all actives have a fitted effect of over 50% in size
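T. brucei PYK with substrate was exposed to pin-transferred compounds across a concentration series, then started with 130 uM ADP (final). After 45 min at room temperature, Kinase-Glo Plus luminescence was read, normalized and curve-fitted.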
RE007 growth inh – less growth of the S. pombe RE007 Vpr strain; S. pombe RE007 Vpr strain, BacTiter-Glo ATP luminescence, 24 h; 0.21% of 360,000 active; Potency, µM (titrated, usually from 92.2 µM), usual class: inhibitors; active means well fitted falling curve with a large enough effect; inconclusive means small, poorly fitted or top-dose-only effect; inactive means no such curve, though single readings can be large or run the other way; further: nearly all actives have a fitted effect of over 50% in size
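Fission yeast strain RE007, carrying one chromosomally integrated HIV-1 vpr copy, was seeded at OD 0.01 in PMG+AL medium with 23 nL pinned compound. After 24 h at 30 °C and 99% humidity, viability was read by BacTiter-Glo luminescence.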
HCMV antiviral – blocks human cytomegalovirus replication; HFF cells, HCMV-luciferase reporter, 72 h; stronger effect = lower value; activity change, negative = inhibition, % at 57.5 µM; 4.5% of 410,000 active; AID 1259415; in the data active means activity change below about -60%; inconclusive means no clear call, values can overlap the other calls; inactive means above about -39%
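After 16 h attachment at 37C, HFF cells received test compound and HCMV-luciferase (1 PFU/cell); reporter luminescence read 72 h later, data normalized against buffer-only and known inhibitor Salinomycin.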
Each line names hits and unclear results; the compound was inactive in the other large screens; ! = a repeat was not active. A selection: hits, their analogues and other compounds. The true share with any hit is near 7.7%. Unless noted, the call rests on the fitted dose curve; in most records, active means well fitted curve in the direction sought with a large enough effect; inconclusive means small, poorly fitted or top-dose-only effect, or another doubt; inactive means no such curve, though single readings can be large; an effect the other way counts as inactive or inconclusive.

O=C(c1ccco1)N1CCN(c2c(-c3ccccc3)c3cc(Cl)ccc3[nH]c2=O)CC1	none (no result: FMDV inh)
O=C(CCCCC(=O)NN=Cc1ccccc1O)NN=Cc1ccccc1O	none (no result: Sm TGR inh, FBPA Giardia inh)
CC(=O)Nc1ccc(NC(=O)COc2ccc(-c3ccc(C#N)cc3)cc2)cc1	none (no result: FBPA Giardia inh)
Nc1cc(OCC(F)(F)F)cc([N+](=O)[O-])c1	none
Cc1nn(-c2ccccc2)c(-n2cccc2)c1C(=O)NCCc1ccc(Cl)cc1	FMDV inh inconclusive, HCMV antiviral -100 (no result: FBPA Giardia inh, RE007 growth inh)
Cc1cccc(NC(=O)Cc2coc3ccc4ccccc4c23)n1	RE007 growth inh inconclusive, HCMV antiviral -70
Cc1oc(-c2ccccc2F)nc1CS(=O)(=O)CC(=O)NC1CCCC1	Sm TGR inh 40µM
Cc1oc(/C=N/NC(=O)CN(c2ccccc2Br)S(C)(=O)=O)cc1Br	Sm TGR inh 45µM (no result: FBPA Giardia inh)
COc1cccc(CNC(=O)C(NS(=O)(=O)c2ccc3c(c2)CCN3C(C)=O)C(C)C)c1 (centres undefined)	HCMV antiviral active! (no result: FBPA Giardia inh)
C[n+]1ccc(/C=C/c2ccc3ccccc3c2)cc1	none (no result: Sm TGR inh, FBPA Giardia inh, TbPYK inhibitor, RE007 growth inh, HCMV antiviral)
O=C(Nc1ccc2c(c1)OCCO2)C1CCN(S(=O)(=O)c2cccc3nsnc23)CC1	none
Cc1cccc(OCCCSc2nc3ccccc3[nH]2)c1	RE007 growth inh 45µM
N[C@H](C(=O)O)c1nn[nH]n1	none (no result: Sm TGR inh, TbPYK inhibitor, RE007 growth inh, HCMV antiviral)
CCCN(CCC)C(=O)CSc1nc2n[nH]c(C)c2c(=N)n1-c1ccc(OC)cc1	FMDV inh 22µM
Cn1c2ccccc2c(=O)c2c(=O)n(Cc3ccco3)c(-c3ccc(F)cc3)nc21	Sm TGR inh 40µM
Cc1ccccc1NS(=O)(=O)c1ccc(C(=O)NCC(C)(C)N2CCOCC2)cc1	HCMV antiviral -67 (no result: FBPA Giardia inh)
O=C(O)/C=C\C(=O)Nc1ccccc1C(=O)N1CCN(c2ccc(Cl)cc2)CC1	Sm TGR inh 50µM, RE007 growth inh inconclusive
COc1cc(SC)ccc1C(=O)Nc1ccccn1	none
O=C1c2ccccc2NC(c2cn[nH]c2-c2ccccc2)N1O (centres undefined)	FBPA Giardia inh inconclusive
CCn1c(=O)[nH]c2ccccc21	none (no result: Sm TGR inh, TbPYK inhibitor, RE007 growth inh, HCMV antiviral)
Brc1cc2ccccc2[n+](Cc2ccccc2)c1	HCMV antiviral -101 (no result: FBPA Giardia inh)
CCN(CC)c1ccc(-c2sc(Nc3ccccc3)n[n+]2-c2ccc(F)cc2)cc1	FMDV inh inconclusive
Oc1cc2c(cc1C(c1ccc(Cl)c(Cl)c1)N1CCCC1)OCO2 (centres undefined)	Sm TGR inh 0.5µM, FBPA Giardia inh inconclusive, FMDV inh inconclusive, TbPYK inhibitor inconclusive, RE007 growth inh inconclusive, HCMV antiviral -97
O=C(Nc1cccn(Cc2c(Cl)cccc2Cl)c1=O)c1ccc(Cl)cc1Cl	FMDV inh inconclusive, HCMV antiviral -97
Cc1cccc(NC(=O)/C(C#N)=C/c2cn(CC(=O)NCc3ccco3)c3ccccc23)c1	HCMV antiviral -63
O=c1cc(-c2ccccc2O)oc2c1ccc1ccccc12	none (no result: Sm TGR inh, FMDV inh, TbPYK inhibitor, RE007 growth inh, HCMV antiviral)
CCOC(=O)c1sc(NC(=O)c2cc(-c3ccccc3)nc3ccccc23)c(C#N)c1C	FMDV inh inconclusive, TbPYK inhibitor inconclusive, HCMV antiviral -95
Brc1ccc2c(c1)-c1ccccc1C1=NCCN12	FMDV inh inconclusive, HCMV antiviral -69 (no result: Sm TGR inh, FBPA Giardia inh)
O=C(NCc1ccco1)c1ccc2c(c1)N(Cc1ccccc1F)C(=O)c1ccccc1S2(=O)=O	HCMV antiviral -66.1 (no result: FBPA Giardia inh, RE007 growth inh)
CC1=CC(=O)C=C(C)C1=NOS(=O)(=O)c1ccccc1	Sm TGR inh 4µM, FBPA Giardia inh 4µM, FMDV inh 14µM, RE007 growth inh inconclusive, HCMV antiviral -97
CCOc1ccccc1NS(=O)(=O)c1cccs1	FBPA Giardia inh 14.1µM
CC(C)(C)c1ccc(NC(=O)c2ccc3c(c2)S(=O)(=O)c2ccccc2C3=O)cc1	none (no result: Sm TGR inh, FBPA Giardia inh)
CC(C)(C)OC(=O)NCC(=O)Oc1cc2oc(=O)cc(-c3ccccc3)c2cc1Cl	Sm TGR inh inconclusive, HCMV antiviral -76.2 (no result: RE007 growth inh)
O=C(NCCN1CCCC1)c1ccc2c(c1)N(Cc1cccc(Cl)c1)C(=O)c1ccccc1S2(=O)=O	HCMV antiviral -77 (no result: FBPA Giardia inh)
Cc1ccc(SCCC(=O)N/N=C/c2ccccc2O)cc1	FBPA Giardia inh inconclusive, HCMV antiviral -85
COc1ccc(-c2nnc(N3CCC(C)CC3)c3ccccc23)cc1	HCMV antiviral -63
C[C@@H]1O[C@@H](O[C@H]2C[C@@H](O)[C@]3(CO)[C@H]4[C@H](O)C[C@]5(C)[C@@H]([C@@H]6COC(=O)C6)CC[C@]5(O)[C@@H]4CC[C@]3(O)C2)[C@H](O)[C@H](O)[C@H]1O	none (no result: Sm TGR inh, FMDV inh, TbPYK inhibitor, RE007 growth inh, HCMV antiviral)
O=C(NCC1CCC2(CCN(Cc3cc4ccccc4o3)CC2)O1)c1ccccc1 (centres undefined)	none (no result: Sm TGR inh, FBPA Giardia inh, TbPYK inhibitor, RE007 growth inh, HCMV antiviral)
CCCCCn1c(=O)[nH]c2cc(C(=O)N3CCN(Cc4ccc5c(c4)OCO5)CC3)ccc2c1=O	FMDV inh inconclusive, HCMV antiviral -76

Screening results deposited in PubChem BioAssay by National Center for Advancing Translational Sciences (NCATS).
